From PubChem BioAssay (NCATS)
Results filed as inconclusive are left out. A call without a number means that no potency is given here. Calls of active or inactive are those of the source. The call rests on the fitted dose curve; in most records, active means well fitted cell-killing curve with a large enough effect; inconclusive means small, poorly fitted or top-dose-only effect; inactive means flat fitted curve, though single readings scatter.

assay: Quantitative highthroughput screen to assess conditional lethalithy of NOMO1 cells grown in RPMI1640 with dialyzed fetal bovine serum (RPMI+ds) (AID 1963877); details: NOMO1 in RPMI+dialyzed FBS viability, ATP luminescence, 48 h; series mostly up to 45.8 µM; further: nearly all actives have a fitted effect of over 30% in size; further: potency means the concentration at half of the fitted maximal effect
Outline: (§1)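 Each medium arm—HPLM with 10% dialyzed FBS, or RPMI1640 with 5 mM glucose and 10% untreated or dialyzed FBS—was screened against an 11-point, 3-fold compound titration for 48 h at 37 °C, with CellTiter-Glo luminescence as endpoint.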

Compound | Potency
CNCC(O)c1ccc(O)cc1 (stereo not given) | inactive
CC1(N2CCC(n3c([C@@H]4CCCNC4)nc4ccccc43)CC2)CCCCCCC1 | 16.6 µM (active)
O=S(=O)(F)Cc1ccccc1 | inactive
CC(C)N(CCNC(=O)CN1CCCC1=O)C(C)C | inactive

assay: Quantitative highthroughput screen to assess conditional lethalithy of P12 Ichikawa cells grown in Human Plasma-Like Medium with dialyzed fetal bovine serum (HPLM+ds) (AID 1963879); details: ATP luminescence, 48 h; Potency: viability; series mostly up to 45.8 µM; further: nearly all actives have a fitted effect of over 35% in size
Outline: as §1

Compound | Potency
CCC1(c2ccc(N)cc2)CCC(=O)NC1=O (stereo not given) | inactive
COc1ccc(N(C(=O)Oc2c(C)cccc2C)c2ccnc(Nc3ccc(N4CCN(C)CC4)cc3)n2)c(OC)c1 | inactive
O=C(O)c1nn(Cc2ccc(Cl)cc2Cl)c2ccccc12 | inactive

assay: Quantitative highthroughput screen to assess conditional lethalithy of P12 Ichikawa cells grown in RPMI1640 with untreated serum (RPMI+s) (AID 1963881); details: ATP luminescence, 48 h; Potency: viability; series mostly up to 45.8 µM; further: nearly all actives have a fitted effect of over 35% in size
Outline: as §1

Compound | Potency
CCCC[N+]1(C)[C@H]2CC(OC(=O)[C@H](CO)c3ccccc3)C[C@H]1[C@H]1O[C@H]12 (stereo not given in full) | inactive
O=S(=O)(F)Cc1ccccc1 | inactive
CCC1(c2ccc(N)cc2)CCC(=O)NC1=O (stereo not given) | inactive
COC[C@H]1OC(=O)c2coc3c2[C@@]1(C)C1=C(C3=O)C2CCC(=O)[C@@]2(C)C[C@H]1OC(C)=O (stereo not given in full) | inactive
CCOP(=O)(OCC)C(C)NC(=O)N(CCCl)N=O (stereo not given) | inactive
O=c1[nH]c2ccccc2n1C1CCN(Cc2ccc(-c3[nH]c4cc5ncnc5cc4nc3-c3ccccc3)cc2)CC1 | inactive
C[C@]12CC[C@@H]3c4ccc(OC(=O)N(CCCl)CCCl)cc4CC[C@H]3[C@@H]1CC[C@@H]2OP(=O)(O)O | inactive
O=C(O)c1nn(Cc2ccc(Cl)cc2Cl)c2ccccc12 | inactive
